Columns and labels:
Settings in all cases: concentration: 1 μM, replicates: in singlicate; n = 1
[1] = tested on: CDK2
[2] = tested on: CDK3
[3] = tested on: CDK4-cyclinD1
[4] = tested on: CDK4-cyclinD3
[5] = tested on: CDK4
[6] = tested on: CDK5
[7] = tested on: CDK7
[8] = tested on: CDK8
[9] = tested on: CDK9
[10] = tested on: CDKL1
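Also: KINOMEscan kinase panel screen.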

SMILES | %Inh [1] [%] | %Inh [2] [%] | %Inh [3] [%] | %Inh [4] [%] | %Inh [5] [%] | %Inh [6] [%] | %Inh [7] [%] | %Inh [8] [%] | %Inh [9] [%] | %Inh [10] [%]
CNc1nccc(-c2c(-c3ccc(F)cc3)ncn2CCCN2CCOCC2)n1 [SB-222516] | 0 | 0 | 17 | 16 | 0 | 0 | 7 | 38 | 0 | 24
CC(C)N1CCC(n2cnc(-c3ccc(F)cc3)c2-c2ccnc(N)n2)CC1 [SB-223132] | 0 | 28 | 0 | 0 | 10 | 0 | 0 | 54 | 0 | 57
O=C(Nc1ccccc1F)NC1CCN(c2ccnc(Nc3ccc(F)cc3)n2)C1 (stereo not shown) [GSK1379722] | 0 | 16 | 0 | 2 | 31 | 0 | 0 | 22 | 0 | 18
Cc1ccc(O)cc1Nc1cc(C(F)(F)F)nc2ccc(-c3ccncc3)cc12 [GW630823] | 5 | 0 | 0 | 0 | 0 | 0 | 0 | 0 | 5 | 20

— publication PMC5540273 (PLoS ONE, 2017)
